# Measurements from PubChem BioAssay (NCATS).
# Records with an inconclusive call do not appear. Entries that show only a call come without a potency. The source made the active and inactive calls. Calls follow the shape of the dose curve; as a rule, active = well fitted inhibition curve with a large enough effect; inconclusive = small, poorly fitted or top-dose-only effect; inactive = no such curve, though single readings can be large or run the other way.
# Assays:
# [1] = tested on: Zika virus NS2B-NS3 protease (unlinked complex); assay: Primary screen GU Rhodamine qHTS for Zika virus inhibitors: Unlinked NS2B-NS3 protease assay (AID 1347159); conditions: Recombinant ZIKV NS2B-NS3 protease, Rhodamine110 substrate fluorescence; series mostly up to 107 µM; also: nearly all actives have a fitted effect of over 60% in size
# Procedure, shortened: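 Noncovalent NS2B hydrophilic domain/NS3 protease complex (25 nM final) in 10 mM Tris-HCl pH 8.0, 0.01% Tween 20, preincubated 15 min with compounds (up to 114 microM), then 1.5 microM Rhodamine110 substrate. Fluorescence change over 15 min fitted to 4-parameter Hill.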
# [2] = tested on: Zika virus NS2B-NS3 protease (linked construct); assay: Primary screen NINDS Rhodamine qHTS for Zika virus inhibitors (AID 1347160); conditions: purified NS2B-NS3 protease, Rhodamine110 substrate fluorescence; series mostly up to 57.1 µM; also: nearly all actives have a fitted effect of over 55% in size
# Procedure, shortened: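 Purified NS2B-NS3 protease with the NS2B hydrophilic domain joined by a flexible linker (25 nM) in 10 mM Tris-HCl pH 8.0, 0.01% Tween 20, preincubated 15 min at RT with compound; Rhodamine110 peptide substrate 1.5 µM; fluorescence change over 15 min; 4-parameter Hill fit.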
# Potency is read from the fitted curve at half-maximal effect.
SMILES,Potency [1],Potency [2]
COCCCNC(=O)c1ccc(Cn2c(=O)c3ccccc3n(Cc3ccc(C(C)C)cc3)c2=O)cc1,inactive,inactive
CC[C@H]1CN(c2nc(N)c(C(N)=O)nc2Cl)CCN1C1CCN(Cc2ccc(Cl)cc2)CC1,inactive,inactive
Cc1nc(C#Cc2ccnc(Cl)c2)c(C)n1-c1ccc(OC(F)(F)F)cc1,inactive,inactive
CCn1c(=O)c(-c2ccc(Cl)cc2Cl)cc2cnc(Nc3ccc(N4CCNCC4)c(F)c3)nc21,inactive,inactive
O=[N+]([O-])c1cn2c(n1)OC[C@@H](OCc1ccc(-c3ccc(OC(F)(F)F)cc3)nc1)C2,inactive,inactive
COc1cc2nc(N3CCN(C(=O)COc4c(OC)cccc4C(C)C)CC3)nc(N)c2cc1OC,inactive,inactive
Cc1cc(N2CCOCC2)ccc1Nc1nc(NC2CCCCC2)c2[nH]cnc2n1,inactive,inactive
COc1cc(O)cc(/C=C/c2cccc(O)c2)c1,inactive,inactive
COC(=O)c1cc2c(C(F)(F)F)cc(-c3ccccc3)cc2n1O,12.6 µM (active),15.8 µM (active)
CCOc1ccc(CCNC(=O)c2cc3sc(Cl)cc3n2C)cc1OCC,inactive,inactive
COc1cc2ncnc(Oc3ccc(CC(=O)Nc4cnn(C(C)C)c4)cc3)c2cc1OC,inactive,inactive
Cn1c(=O)c2c(ncn2Cc2ccc(C(C)(C)C)cc2)n(C)c1=O,inactive,inactive
CC(C)C(C)C(O)C1CC23CC(=O)C4(O)C(=C2CCC3C1C)C=CC1(O)CC(O)CCC14C (stereo not drawn),inactive,inactive
N#Cc1cnc2c(Cl)cc(NCc3cn(CCN4CCCCCC4)nn3)cc2c1Nc1ccc(F)c(Cl)c1,inactive,inactive
CC(C)C[C@@H]1NC(=O)[C@@H](Cc2ccccc2)NC(=O)C(CCCCCC(=O)C2CO2)NC(=O)[C@@H]2CCCCN2C1=O (stereo partly drawn),inactive,inactive
CCC[C@H](N[C@H]1CCc2cc(F)cc(F)c2C1)C(=O)Nc1cn(C(C)(C)CNCC(C)(C)C)cn1,inactive,inactive
c1ccc(-c2cnn3cc(-c4ccc(OCCN5CCOCC5)cc4)cnc23)cc1,inactive,inactive

SMILES,Potency [1],Potency [2]
C[C@@H]1C[C@H](C)CN(CCC(=O)Nc2ccc(Br)cc2)C1,inactive,inactive
CCC(C)C(=O)O[C@H]1[C@@H](OC(=O)c2ccoc2)C[C@](C)(O)[C@]23OC(C)(C)[C@H](C[C@H](OC(=O)c4ccoc4)[C@]12COC(C)=O)[C@H]3OC(C)=O (stereo partly drawn),inactive,inactive
CC(C)CCCCC(=O)N[C@@H](CO)C(=O)N[C@@H](CC(C)C)C(=O)[C@@]1(CO)CO1,inactive,inactive
N#Cc1cc(CN2CCC(Nc3ncnc4sc(Cl)cc34)CC2)ccc1F,inactive,inactive
COCCNCc1ccc(-c2cc3nccc(Oc4ccc(NC(=O)C5(C(=O)Nc6ccc(F)cc6)CC5)cc4F)c3s2)nc1,inactive,inactive
CCC(C)C1NC(=O)C(Cc2ccccc2)NC(=O)C(CCCCCC(=O)C(O)CO)NC(=O)C2CCCCN2C1=O (stereo not drawn),inactive,inactive
CCOc1ccc(-n2c([C@@H](C)N(Cc3cccnc3)C(=O)Cc3ccc(OC(F)(F)F)cc3)nc3ncccc3c2=O)cc1,inactive,inactive
Cn1ncnc1[C@H]1c2n[nH]c(=O)c3cc(F)cc(c23)N[C@@H]1c1ccc(F)cc1,inactive,inactive
CCCC(=O)C1(c2ccccc2)CCN(C(=O)[C@@H](Cc2ccc(OC)cc2)NC(=O)[C@@H](N)Cc2cncn2C)CC1,inactive,inactive
O=C(Nc1nc2ccc([N+](=O)[O-])cc2s1)C1CCCCC1,inactive,inactive
C=C1CC2OC(=O)C(=C)C2C(OC(=O)/C(C)=C\C)CC2(C)OC1=CC2=O (stereo not drawn),inactive,inactive
Cc1ccnc(NC(=O)C(C)c2cccc(C(=O)c3ccccc3)c2)c1 (stereo not drawn),inactive,inactive
Cc1cc(CS(=O)(=O)c2ccccc2)cc(OCc2ccc(CN3CCCC3CO)cc2)c1 (stereo not drawn),inactive,inactive
CCCCc1c(-c2ccc(OC)cc2)[nH]c2nccnc12,inactive,inactive
C=C(C)C(=O)OC1CC2(C)OC(=CC2=O)C(=C)CC2OC(=O)C(=C)C12 (stereo not drawn),inactive,inactive
CC(C)S(=O)(=O)NC[C@@H]1CC(c2ccc(N3CCCC3)c(F)c2)=NO1,inactive,inactive
C=CCC1=C[C@]2(OC)[C@H](C)[C@@H](c3ccc4c(c3)OCO4)O[C@]2(OC)CC1=O,inactive,inactive
